According to the supplement of paper PMC11732987, “Enantioselective OTUD7B fragment discovery through chemoproteomics screening and high-throughput optimisation” (Communications Chemistry, 2025):

Experiments:
Test in all cases: log2 ratio of Biotin-Ahx-Ub-VS probe labelling (fragment/DMSO); higher = less target engagement (more negative = stronger competition), active = hit call of the paper (q ≤ 0.05, log2 ratio ≤ -1)
Settings in all cases: compound concentration: 200 uM; treatment time: 3 h
USP34 = USP34 (UniProt Q70CQ2)
USP34, sequence (Q70CQ2 whole entry, the tested form may be a part): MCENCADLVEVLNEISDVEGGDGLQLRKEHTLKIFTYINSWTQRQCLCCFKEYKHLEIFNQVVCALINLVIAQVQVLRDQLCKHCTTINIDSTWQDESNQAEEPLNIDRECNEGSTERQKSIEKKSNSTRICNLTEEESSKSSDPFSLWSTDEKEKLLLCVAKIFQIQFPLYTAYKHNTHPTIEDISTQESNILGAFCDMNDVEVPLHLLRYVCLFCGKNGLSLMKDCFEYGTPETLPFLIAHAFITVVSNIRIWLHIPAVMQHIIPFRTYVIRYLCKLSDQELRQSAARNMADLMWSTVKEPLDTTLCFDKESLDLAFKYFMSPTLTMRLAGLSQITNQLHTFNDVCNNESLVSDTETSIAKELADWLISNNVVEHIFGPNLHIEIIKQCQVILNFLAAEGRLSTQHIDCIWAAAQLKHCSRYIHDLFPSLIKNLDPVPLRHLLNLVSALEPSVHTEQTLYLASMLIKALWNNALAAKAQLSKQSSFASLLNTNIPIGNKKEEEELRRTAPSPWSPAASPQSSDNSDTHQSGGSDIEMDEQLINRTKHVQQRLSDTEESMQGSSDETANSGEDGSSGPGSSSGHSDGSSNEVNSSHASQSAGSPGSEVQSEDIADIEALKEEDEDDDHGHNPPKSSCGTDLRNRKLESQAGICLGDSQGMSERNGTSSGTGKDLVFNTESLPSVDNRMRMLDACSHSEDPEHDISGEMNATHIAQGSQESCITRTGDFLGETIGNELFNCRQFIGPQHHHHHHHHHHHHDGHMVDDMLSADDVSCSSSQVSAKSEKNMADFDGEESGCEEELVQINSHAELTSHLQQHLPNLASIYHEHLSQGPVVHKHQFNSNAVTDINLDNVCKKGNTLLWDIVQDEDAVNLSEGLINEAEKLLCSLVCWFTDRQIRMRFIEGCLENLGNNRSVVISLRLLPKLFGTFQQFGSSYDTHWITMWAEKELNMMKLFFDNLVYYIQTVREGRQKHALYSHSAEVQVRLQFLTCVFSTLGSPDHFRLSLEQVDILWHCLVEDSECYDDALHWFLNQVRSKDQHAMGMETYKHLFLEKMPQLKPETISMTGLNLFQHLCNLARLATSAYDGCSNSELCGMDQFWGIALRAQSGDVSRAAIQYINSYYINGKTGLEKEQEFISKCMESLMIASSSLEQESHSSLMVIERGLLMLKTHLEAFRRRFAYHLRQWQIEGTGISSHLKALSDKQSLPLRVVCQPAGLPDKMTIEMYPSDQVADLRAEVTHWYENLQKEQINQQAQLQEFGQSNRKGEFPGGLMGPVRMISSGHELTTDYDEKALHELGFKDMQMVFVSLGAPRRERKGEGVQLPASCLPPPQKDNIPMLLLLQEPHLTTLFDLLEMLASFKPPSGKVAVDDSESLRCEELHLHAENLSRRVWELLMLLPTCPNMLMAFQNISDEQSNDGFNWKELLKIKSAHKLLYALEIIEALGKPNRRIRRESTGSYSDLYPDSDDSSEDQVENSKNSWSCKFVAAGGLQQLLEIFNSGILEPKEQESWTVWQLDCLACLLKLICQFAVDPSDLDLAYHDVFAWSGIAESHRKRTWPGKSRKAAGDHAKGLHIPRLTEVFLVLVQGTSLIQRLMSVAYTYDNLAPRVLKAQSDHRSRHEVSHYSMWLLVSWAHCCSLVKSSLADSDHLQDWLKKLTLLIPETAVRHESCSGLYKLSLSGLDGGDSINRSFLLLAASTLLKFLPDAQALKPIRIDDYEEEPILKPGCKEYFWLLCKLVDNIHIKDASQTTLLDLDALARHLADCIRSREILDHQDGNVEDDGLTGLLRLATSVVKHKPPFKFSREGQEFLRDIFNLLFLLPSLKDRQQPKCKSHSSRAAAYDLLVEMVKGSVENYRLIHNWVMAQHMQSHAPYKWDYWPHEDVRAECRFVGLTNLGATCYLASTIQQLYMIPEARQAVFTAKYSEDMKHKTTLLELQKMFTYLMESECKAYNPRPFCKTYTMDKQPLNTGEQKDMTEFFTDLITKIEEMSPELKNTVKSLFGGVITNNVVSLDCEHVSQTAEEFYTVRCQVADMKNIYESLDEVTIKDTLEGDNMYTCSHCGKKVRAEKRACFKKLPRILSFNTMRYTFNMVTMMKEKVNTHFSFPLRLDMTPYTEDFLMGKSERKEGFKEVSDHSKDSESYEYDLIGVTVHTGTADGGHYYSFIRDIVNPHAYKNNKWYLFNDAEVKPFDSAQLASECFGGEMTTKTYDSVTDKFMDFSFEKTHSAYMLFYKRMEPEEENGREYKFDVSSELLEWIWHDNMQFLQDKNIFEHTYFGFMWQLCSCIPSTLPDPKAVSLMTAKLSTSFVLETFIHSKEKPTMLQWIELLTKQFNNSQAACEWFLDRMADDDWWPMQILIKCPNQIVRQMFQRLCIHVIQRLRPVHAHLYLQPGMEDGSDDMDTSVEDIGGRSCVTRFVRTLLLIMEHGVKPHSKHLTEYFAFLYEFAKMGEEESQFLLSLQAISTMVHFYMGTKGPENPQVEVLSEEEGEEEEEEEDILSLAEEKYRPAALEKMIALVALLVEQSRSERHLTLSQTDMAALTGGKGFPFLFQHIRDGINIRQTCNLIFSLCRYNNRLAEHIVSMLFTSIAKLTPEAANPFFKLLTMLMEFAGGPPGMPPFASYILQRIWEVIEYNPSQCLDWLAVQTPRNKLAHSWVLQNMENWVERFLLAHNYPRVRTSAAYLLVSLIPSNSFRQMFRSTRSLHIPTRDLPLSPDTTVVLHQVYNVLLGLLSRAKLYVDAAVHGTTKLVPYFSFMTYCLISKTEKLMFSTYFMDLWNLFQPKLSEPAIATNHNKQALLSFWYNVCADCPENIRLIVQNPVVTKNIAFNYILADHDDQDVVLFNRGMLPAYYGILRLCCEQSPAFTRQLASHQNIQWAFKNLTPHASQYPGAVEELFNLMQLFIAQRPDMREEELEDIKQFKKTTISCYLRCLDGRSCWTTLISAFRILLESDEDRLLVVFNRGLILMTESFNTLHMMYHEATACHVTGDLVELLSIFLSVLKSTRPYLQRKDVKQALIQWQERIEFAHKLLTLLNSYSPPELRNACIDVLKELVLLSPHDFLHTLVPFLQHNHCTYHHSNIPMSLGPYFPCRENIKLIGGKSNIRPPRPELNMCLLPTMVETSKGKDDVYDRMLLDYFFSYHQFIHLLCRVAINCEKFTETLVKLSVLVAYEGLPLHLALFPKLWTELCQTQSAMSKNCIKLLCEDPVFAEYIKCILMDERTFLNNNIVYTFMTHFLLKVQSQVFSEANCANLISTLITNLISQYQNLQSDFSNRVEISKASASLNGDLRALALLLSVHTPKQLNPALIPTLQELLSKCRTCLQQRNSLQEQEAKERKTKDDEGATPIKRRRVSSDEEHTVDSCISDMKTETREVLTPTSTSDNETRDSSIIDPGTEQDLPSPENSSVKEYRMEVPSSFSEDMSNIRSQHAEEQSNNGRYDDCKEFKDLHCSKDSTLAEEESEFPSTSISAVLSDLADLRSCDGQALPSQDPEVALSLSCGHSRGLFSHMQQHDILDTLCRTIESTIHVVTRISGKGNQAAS
In short: (§1)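 The table lists average log2 ratios of fragment over vehicle, from an unpaired t-test on global-median-normalised Spectronaut label-free quantities. Proteins with ≥2 unique peptides were used. Samples were HEK293T lysate (495 µg) treated in triplicate with fragment at 200 µM or vehicle for 3 h, then with Biotin-Ahx-Ub-VS (0.5 µM final) for 1 h, with labelled DUBs NeutrAvidin-enriched and run by diaPASEF LC-MS/MS.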

USP36 = target: T1, USP36 (UniProt Q9P275)
T1 sequence (whole entry): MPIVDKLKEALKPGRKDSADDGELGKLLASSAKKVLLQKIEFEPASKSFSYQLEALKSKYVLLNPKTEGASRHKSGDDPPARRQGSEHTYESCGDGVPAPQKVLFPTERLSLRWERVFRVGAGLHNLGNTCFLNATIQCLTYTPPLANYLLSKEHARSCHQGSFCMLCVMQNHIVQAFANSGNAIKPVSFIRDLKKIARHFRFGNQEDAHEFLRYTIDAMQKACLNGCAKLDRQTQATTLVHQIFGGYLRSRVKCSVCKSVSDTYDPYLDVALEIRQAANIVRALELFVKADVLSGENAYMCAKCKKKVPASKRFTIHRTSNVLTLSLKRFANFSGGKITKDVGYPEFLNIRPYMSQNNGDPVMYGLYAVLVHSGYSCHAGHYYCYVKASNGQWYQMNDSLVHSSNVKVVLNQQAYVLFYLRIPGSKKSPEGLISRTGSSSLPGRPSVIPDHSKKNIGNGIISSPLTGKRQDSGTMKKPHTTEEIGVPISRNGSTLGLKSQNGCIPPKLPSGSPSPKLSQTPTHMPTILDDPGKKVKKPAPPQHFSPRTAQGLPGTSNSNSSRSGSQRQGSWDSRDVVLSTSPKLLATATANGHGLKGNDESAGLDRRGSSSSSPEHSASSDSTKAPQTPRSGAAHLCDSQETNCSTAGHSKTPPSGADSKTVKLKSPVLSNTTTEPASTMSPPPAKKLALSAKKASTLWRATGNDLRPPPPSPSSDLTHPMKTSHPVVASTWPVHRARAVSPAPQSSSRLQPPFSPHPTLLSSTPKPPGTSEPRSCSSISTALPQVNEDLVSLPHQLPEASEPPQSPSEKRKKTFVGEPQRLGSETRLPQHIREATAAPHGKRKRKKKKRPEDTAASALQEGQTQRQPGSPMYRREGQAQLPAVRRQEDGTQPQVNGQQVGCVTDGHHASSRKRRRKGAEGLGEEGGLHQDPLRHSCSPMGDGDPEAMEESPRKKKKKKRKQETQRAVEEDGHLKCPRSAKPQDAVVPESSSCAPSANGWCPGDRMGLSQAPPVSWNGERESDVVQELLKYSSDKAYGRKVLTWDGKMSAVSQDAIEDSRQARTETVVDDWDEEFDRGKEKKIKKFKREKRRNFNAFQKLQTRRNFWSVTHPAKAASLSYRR
In short: as §1

USP38 = target: T2, USP38 (UniProt Q8NB14)
T2 sequence (whole entry): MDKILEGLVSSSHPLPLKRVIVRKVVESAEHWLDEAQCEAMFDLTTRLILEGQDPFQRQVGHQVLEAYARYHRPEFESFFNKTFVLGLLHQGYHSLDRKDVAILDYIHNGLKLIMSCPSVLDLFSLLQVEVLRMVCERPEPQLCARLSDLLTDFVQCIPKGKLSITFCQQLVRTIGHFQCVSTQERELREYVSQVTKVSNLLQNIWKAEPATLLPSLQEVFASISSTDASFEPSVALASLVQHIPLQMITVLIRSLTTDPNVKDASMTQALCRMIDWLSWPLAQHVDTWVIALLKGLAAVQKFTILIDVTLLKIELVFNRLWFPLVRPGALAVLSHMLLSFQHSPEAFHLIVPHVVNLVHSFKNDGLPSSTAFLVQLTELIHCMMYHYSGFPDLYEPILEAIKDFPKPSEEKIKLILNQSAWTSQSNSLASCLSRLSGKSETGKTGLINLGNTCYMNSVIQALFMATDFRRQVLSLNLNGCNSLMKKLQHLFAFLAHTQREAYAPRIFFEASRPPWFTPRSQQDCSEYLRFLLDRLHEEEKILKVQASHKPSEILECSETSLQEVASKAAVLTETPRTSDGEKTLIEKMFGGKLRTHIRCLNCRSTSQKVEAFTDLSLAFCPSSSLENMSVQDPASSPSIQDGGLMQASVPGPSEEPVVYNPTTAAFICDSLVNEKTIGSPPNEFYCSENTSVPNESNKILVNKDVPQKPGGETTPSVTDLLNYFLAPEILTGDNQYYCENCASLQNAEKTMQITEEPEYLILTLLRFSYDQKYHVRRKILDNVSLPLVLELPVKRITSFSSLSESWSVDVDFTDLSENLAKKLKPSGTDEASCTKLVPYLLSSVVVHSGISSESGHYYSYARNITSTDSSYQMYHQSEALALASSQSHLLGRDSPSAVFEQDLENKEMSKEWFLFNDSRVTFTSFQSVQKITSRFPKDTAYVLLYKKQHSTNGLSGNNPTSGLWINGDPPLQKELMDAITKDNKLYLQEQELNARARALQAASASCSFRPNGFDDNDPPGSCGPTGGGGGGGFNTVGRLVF
In short: as §1

USP39 = target: T3, USP39 (UniProt Q53GS9)
T3 sequence (whole entry): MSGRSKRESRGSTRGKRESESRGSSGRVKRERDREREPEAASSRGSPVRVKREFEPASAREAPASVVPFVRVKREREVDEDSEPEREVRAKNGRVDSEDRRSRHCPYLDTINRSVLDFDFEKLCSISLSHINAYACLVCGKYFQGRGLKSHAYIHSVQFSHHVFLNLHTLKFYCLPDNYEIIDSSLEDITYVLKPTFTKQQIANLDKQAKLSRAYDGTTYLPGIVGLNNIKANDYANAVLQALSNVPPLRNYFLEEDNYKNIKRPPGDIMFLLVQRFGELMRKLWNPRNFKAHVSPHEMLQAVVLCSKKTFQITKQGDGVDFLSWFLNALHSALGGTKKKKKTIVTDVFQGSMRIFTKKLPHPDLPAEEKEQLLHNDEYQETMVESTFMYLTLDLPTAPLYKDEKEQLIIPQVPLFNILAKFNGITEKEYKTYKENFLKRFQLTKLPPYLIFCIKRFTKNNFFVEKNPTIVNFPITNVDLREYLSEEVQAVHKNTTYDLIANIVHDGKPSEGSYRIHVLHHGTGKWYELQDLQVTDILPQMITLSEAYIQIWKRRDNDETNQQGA
In short: as §1

USP4 = target: T4, USP4 (UniProt Q13107)
T4 sequence (whole entry): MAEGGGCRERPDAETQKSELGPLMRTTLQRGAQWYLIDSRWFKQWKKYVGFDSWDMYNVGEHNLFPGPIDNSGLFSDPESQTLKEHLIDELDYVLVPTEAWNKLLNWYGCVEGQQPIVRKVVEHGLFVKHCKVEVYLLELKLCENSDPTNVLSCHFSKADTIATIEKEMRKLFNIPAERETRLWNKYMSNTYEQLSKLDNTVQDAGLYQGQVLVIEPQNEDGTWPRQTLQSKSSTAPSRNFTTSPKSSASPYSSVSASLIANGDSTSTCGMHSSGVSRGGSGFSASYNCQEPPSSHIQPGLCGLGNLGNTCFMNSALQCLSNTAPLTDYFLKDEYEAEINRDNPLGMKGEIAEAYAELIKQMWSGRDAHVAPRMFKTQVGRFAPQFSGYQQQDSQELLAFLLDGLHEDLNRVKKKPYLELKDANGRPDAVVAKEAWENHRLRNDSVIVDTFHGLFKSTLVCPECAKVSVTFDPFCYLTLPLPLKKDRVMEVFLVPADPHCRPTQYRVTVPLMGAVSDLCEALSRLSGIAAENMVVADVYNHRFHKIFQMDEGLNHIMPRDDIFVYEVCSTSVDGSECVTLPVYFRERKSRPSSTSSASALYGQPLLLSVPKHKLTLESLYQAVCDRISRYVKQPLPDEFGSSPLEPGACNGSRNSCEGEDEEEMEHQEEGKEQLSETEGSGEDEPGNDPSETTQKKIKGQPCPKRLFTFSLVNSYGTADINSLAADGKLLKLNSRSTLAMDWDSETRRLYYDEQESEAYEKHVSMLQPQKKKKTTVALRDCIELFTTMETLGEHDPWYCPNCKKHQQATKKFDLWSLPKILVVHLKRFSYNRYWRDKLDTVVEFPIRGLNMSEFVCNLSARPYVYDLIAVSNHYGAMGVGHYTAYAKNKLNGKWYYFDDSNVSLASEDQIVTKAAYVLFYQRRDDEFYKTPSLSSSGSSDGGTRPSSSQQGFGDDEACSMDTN
In short: as §1

Measured: log2 ratio of Biotin-Ahx-Ub-VS probe labelling

O=C(CCl)Nc1ccc(F)cc1Cl
inactive: USP34 -0.452 | USP36 0.0206 | USP38 -0.165 | USP39 0.253 | USP4 -0.129
